# This excerpt belongs to a sample that is enriched for hits.
# MBNL1 CUG block = blocks human MBNL1 binding to CUG repeat RNA | Potency, µM (top dose mostly 57.5 µM), for inactives: top-dose activity change, negative = inhibition, most hits filed as inhibitors | TR-FRET MBNL1-His/biotin-(CUG)12 binding, 665/545 ratio | AID 2675 | 0.036% of 280,000 active | Q9NR56; active = well fitted inhibition curve with a large enough effect in the signal ratio, with a control signal flat, not every such curve was filed as active; inconclusive = small, poorly fitted or top-dose-only effect, or effect the other way, or a change in a side signal; inactive = no such curve, though single readings can be large or run the other way; the % refers to the signal ratio; note: potency is the fitted concentration of half-maximal effect; % is set by controls: 0 for no effect and ±100 for the full control effect
#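 TR-FRET readout: Ex 340 nm, 665/545 nm emission ratio, normalized to buffer-only (basal) and MBNL1-(CUG)12 controls. Complex of MBNL1-His with Biotin-(CUG)12, compounds 92 nM–58 uM, incubated 60 min at room temperature.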
# CBFb-RUNX1 inh = blocks binding between human CBF-beta and RUNX1 | AlphaScreen CBFb-His/RUNX1-biotin binding, biochemical | AID 1477 | 230,000 tested, under 10 active | Q01196+Q13951 | Potency, µM (highest dose often 59.8 µM), without a hit: top-dose activity, negative = inhibition, most hits filed as inhibitors; active = well fitted curve in the direction sought with a large enough effect; inconclusive = small, poorly fitted or top-dose-only effect, or effect the other way, or another doubt; inactive = no such curve, though single readings can be large or run the other way; note: % of control where 0% means no effect
#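 Read-out: AlphaScreen. Format: His-CBF-beta with biotinylated RUNX1 (30 nM each) preincubated 20 min, compound 15 min, Ni-chelate plus streptavidin beads 90 min; room temperature throughout.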
# Rango release inh = inhibition of RanGTP-driven Rango-importin beta dissociation; AID 540253; O95149+P62826; Biochemical FRET Rango-importin beta, RanGTP-induced dissociation; Potency, µM (highest dose often 46.1 µM), inactives show top-dose activity change, negative = inhibition; 0.071% of 340,000 active; note: potency is the fitted concentration of half-maximal effect; % of control where 0% means no effect; nearly all actives have a fitted effect of over 45% in size
#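 Compounds sat 5 min at room temperature with 0.1 uM Rango biosensor plus 0.25 uM importin beta, then FRET pre-read. RanGTP-RCC1 (0.6 uM Ran, 2mM GTP, 0.2 uM RCC1) added for 45 min, and the CFP/YFP post-read measured blocked complex dissociation.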
# Rango complex inh = inhibitors of Rango-importin beta complex formation; Q14974; Rango CFP/YFP FRET sensor + importin beta, 45 min; Potency, µM (titrated, usually from 92.2 µM), without a hit: top-dose inhibition of complex formation; 0.031% of 340,000 active; AID 540263;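 note: potency is the fitted concentration of half-maximal effect; 0% = DMSO wells and 100% = buffer wells lacking importin beta; nearly all actives have a fitted effect of over 15% in size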
#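 FRET biosensor (snurportin 1 IBB flanked by EYFP and cerulean), 50 nM, with compound 5 min, then 0.125 microM importin beta in PBS, 1 mM DTT, 0.02% Tween-20, 0.1% BSA. CFP/YFP ratio read after 45 min at room temperature; pre-read flags interference.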
# ClpP mod = qHTS Assay for Activators of ClpP. purified B. subtilis ClpP, FRET peptide cleavage, 20 min. Potency, µM (titrated, usually from 57.5 µM), for the others: at the top dose activity change, negative = active. 1.9% of 340,000 active. AID 651965, 2013; active = well fitted falling curve with a large enough effect; inconclusive = small, poorly fitted or top-dose-only effect; inactive = no such curve, though single readings can be large or run the other way; note: potency is the fitted concentration of half-maximal effect; the source files actives as falling curves though it sought activators and does not explain the sign; nearly all actives have a fitted effect of over 65% in size
#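 FRET quenching reversal measured ClpP activation: 10 microg/mL B. subtilis ClpP at pH 8 with the FRET-FV decapeptide, read at 430 nm after 320 nm excitation. The 20-min minus 0-min signal was scaled between DMSO/no-enzyme wells and ADEP (5.8 microM final).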
# The depositor's hits bear a star; ? = inconclusive; . = no result shown; [ ] = dose if it differs, or a comment. Unless noted, calls come from the whole dose curve.
SMILES,MBNL1 CUG block,CBFb-RUNX1 inh,Rango release inh,Rango complex inh,ClpP mod
CCOC(=O)c1c(NC(C)=O)sc2c1CCC(C=O)=C2Sc1ccccc1,?,-11%,15µM*,?,0%
CC(C)CC1NC(=O)N(CC(=O)NC2CCCc3ccccc32)C1=O (stereo unspecified),-5%,2%,-18%,-4%,28µM*
CCOc1ccc(NC(=O)CSc2nnnn2C2CC2)cc1S(=O)(=O)N1CCCC1,.,.,14%,-5%,0%
COc1ccc2oc(-c3ccccc3)c(C(=O)N3CCOCC3)c2c1,5%,3%,3%,-1%,28µM*
Cc1ccccc1-c1nnc(SCCOc2ccc3c(C)cc(=O)oc3c2)o1,-2%,3%,7%,-3%,25µM*
COc1ccc(-c2ccccc2)cc1NCc1ccc(OC)c(OC)c1,-1%,-26%,21%,1%,28µM*
C=CCn1c(N)c(C(=O)NCC2CCCO2)c2nc3ccccc3nc21 (stereo unspecified),32%,?,?,?,8.9µM*
CC(C)n1cc(-c2ccc(Cl)cc2)cc(C#N)c1=O,7%,?,-8%,-1%,32µM*
O=C(CCCCCn1c(=S)[nH]c2ccc(N3CCOCC3)cc2c1=O)NCc1cccc(Cl)c1,50%,3%,4.6µM*,?,.
COCCN(C(=O)COC(=O)c1oc2ccc(OC)cc2c1C)c1c(N)n(Cc2ccccc2)c(=O)[nH]c1=O,9%,.,-18%,-4%,13µM*
COC(=O)c1c(NC(=O)C2COc3ccccc3O2)sc2c1CCN(Cc1ccccc1)C2 (stereo unspecified),7%,-7%,-22%,?,20µM*
COc1ccc(-c2cc(C(F)(F)F)c3c(n2)sc2c(O)cc(=O)[nH]c23)c(OC)c1,.,17%,?,?,0%
COc1ccccc1CC(=O)N1CCN(c2ccccn2)CC1,-9%,1%,2%,1%,22µM*
CC(=O)c1cccc(NC(=S)NC(=O)c2ccc(Cl)cc2)c1,-1%,-1%,19%,0%,-2%
CCOc1ccc(S(=O)(=O)N2CC(=O)Nc3ccccc32)cc1,1%,.,-5%,0%,32µM*
CCOC(=O)c1[nH]c2ccc(Br)cc2c1NC(=O)CCN1CCC(C)CC1,6%,2%,0%,0%,-15%
Cn1c(NCc2ccco2)nc2ccccc21,-10%,3%,0%,0%,-1%
COc1ccc(S(=O)(=O)N2CCCCCC2)cc1C(=O)NCc1ccccc1Cl,.,.,0%,4%,25µM*
Cc1cc(N2CCN(Cc3cn(C)nc3-c3cccc(Cl)c3)CC2)cc(C)n1,3%,2%,3%,0%,.
Cc1cccc(NC(=O)CCC(=O)c2cccs2)n1,.,.,-2%,-1%,3.5µM*
Cc1cc(C)n(-c2nc(NCC(C)O)c3c4c(sc3n2)CCCC4)n1 (stereo unspecified),22%,-18%,?,3%,32µM*
Cc1ccccc1NC1=NC(=S)N(c2ccccc2)C12CCOC(C)(C)C2 (stereo unspecified),-5%,-3%,1%,-2%,1%
CNC(=O)Cn1ncc2c3ccccc3n(C)c2c1=O,-7%,.,1%,-1%,4%
CCOC(=O)CSc1cccc2cccnc12,17%,?,-1%,-3%,16µM*
CC(NC(=O)COC(=O)C1=NN(c2ccccc2)C(=O)CC1)c1ccccc1 (stereo unspecified),.,.,9%,-1%,0%
SMILES,MBNL1 CUG block,CBFb-RUNX1 inh,Rango release inh,Rango complex inh,ClpP mod
COc1ccc(/C=C(\C#N)C(=O)N2CCOCC2)cc1Br,-7%,4%,-4%,2%,25µM*
CCOC(=O)Cc1cnc(NC(=O)Cn2nnc(-c3ccc(OCC)cc3)n2)s1,-6%,2%,1%,-3%,22µM*
CCC1S/C(=N\S(=O)(=O)c2cccs2)N(C2CCCCC2)C1=O (stereo unspecified),7%,4%,1%,2%,28µM*
Cc1ccccc1NC1=NC(=S)N(c2ccccc2)C12CCCCC2,15%[11.5 µM],8%,6%,0%,28µM*
Cc1cc(F)ccc1S(=O)(=O)Nc1ccccc1C(=O)Nc1ncn[nH]1,-1%,13%,-13%,1%,32µM*
COc1ccccc1NC(=O)c1ncn(-c2ccccc2)n1,.,.,.,.,-16%
CC(C)Sc1nc2ccccc2c(=O)[nH]1,-4%,-2%,-6%,1%,-10%
COc1cc(-c2nc3c(c(C)nn3-c3ccccc3)c3cc(OC)c(OC)cc23)ccc1O,-2%,1%,-7%,-3%,7.9µM*
CCn1c2ccccc2c2cc(C#N)c(N)nc21,.,.,-6%,-2%,4%
CCc1nc(NCCC(C)C)c(C#N)c2c1CCCC2,-9%,5%,0%,0%,16µM*
Oc1ccc(C(=S)N2CCCCC2)cc1,-12%,-1%,27%,0%,1%
CC[C@H](C)[C@H](NC(=O)[C@H](CO)NC(=O)[C@H](CC(C)C)NC(=O)[C@H](CO)NC(=O)[C@@H]1CCCN1C(=O)[C@H](CC(N)=O)NC(=O)[C@@H](N)CC(=O)O)C(=O)N[C@@H](CC(=O)O)C(=O)N[C@@H](CC(C)C)C(=O)N[C@H](C(=O)N[C@@H](Cc1ccccc1)C(=O)N[C@@H](Cc1cnc[nH]1)C(=O)N[C@@H](CC(C)C)C(=O)N[C@@H](CC(C)C)C(=O)N[C@@H](CCCNC(=N)N)C(=O)N[C@H](C(=O)N[C@@H](CC(C)C)C(=O)N[C@@H](CC(C)C)C(=O)N[C@@H](CCC(=O)O)C(=O)N[C@@H](CC(C)C)C(=O)N[C@@H](C)C(=O)N[C@@H](CCCNC(=N)N)C(=O)N[C@H](C(=O)N[C@@H](CCC(N)=O)C(=O)N[C@@H](CO)C(=O)N[C@@H](CCC(N)=O)C(=O)N[C@@H](CCCNC(=N)N)C(=O)N[C@@H](CCC(=O)O)C(=O)N[C@@H](CCCNC(=N)N)C(=O)N[C@@H](C)C(=O)N[C@@H](CCC(=O)O)C(=O)N[C@@H](CCC(N)=O)C(=O)N[C@@H](CC(N)=O)C(=O)N[C@@H](CCCNC(=N)N)C(=O)N[C@H](C(=O)N[C@H](C(=O)N[C@@H](Cc1ccccc1)C(=O)N[C@@H](CC(=O)O)C(=O)N[C@@H](CO)C(=O)N[C@H](C(N)=O)C(C)C)[C@@H](C)CC)[C@@H](C)CC)[C@@H](C)O)[C@@H](C)O)[C@@H](C)O,.,-1%,.,.,.
O=[N+]([O-])c1ccc(C(=S)N2CCN(c3ccc(F)cc3)CC2)cc1,?,?,3%,3%,.
COc1ccc(C2=Nn3c(nnc3-c3ccccc3OC)SC2)c(OC)c1,.,4%,.,.,.
Cc1nn2c(N3CCCC3)c3c(nc2c1-c1ccccc1)CCC3,11%,-5%,-5%,3%,.
Cc1scc(CN2CCN(c3ccccc3F)CC2)c1C,.,.,.,.,0%
CN1CCN(c2ccc(-c3ccc4ccccc4n3)cc2)CC1,3%,26%,1%,0%,.
C/C(CCc1ccc2c(c1)OCO2)=N\NC(=O)c1ccccc1,10%,5%,-21%,3%,.
CC1NC(=O)NC1CCCCCC(=O)Nc1ccc(F)cc1 (stereo unspecified),0.1µM*,.,-9%,0%,0%
CC(C)(C)OC(=O)NS(=O)(=O)NOCc1ccccc1,.,.,.,.,2%
O=C(Nc1ccc(-c2nc3ccccc3[nH]2)cc1)c1ccccc1NS(=O)(=O)c1ccc(F)cc1,-4%,?,10%,-1%,35µM*
CCCn1cc2c(c1-c1cccc(C)c1)c(=O)n(C)c(=O)n2C,-3%,1%,-7%,1%,14µM*
O=C(OCC(=O)N1CCOCC1)c1ccc2ccccc2c1O,.,.,-13%,-1%,28µM*
COC(=O)c1cc2c(ccn2-c2ccc(F)cc2)n1C(C)C,1%,-15%,?,7%,?

# Assay outcomes deposited in PubChem BioAssay by National Center for Advancing Translational Sciences (NCATS).
